About 83,000 compounds went through this panel and 20% of them were active in at least one assay; those are over-represented in the sample as a whole.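 Interpretation: 100, growth as untreated; towards 0, rising growth inhibition; 0, no net growth; 0 to -100, cell death. Compounds scoring below 10 were considered active.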 Calls of active or inactive are those of the source.
Tested on: SK-MEL-28 melanoma
Assay: NCI-60 one-dose screen, 48 h (100 = growth as untreated, 0 = no growth, -100 = all killed)
Settings: 10 µM unless noted

SMILES | growth
CC(C)(C)OC(=O)NC(CSCc1ccccc1)C(=O)ON1C(=O)CCC1=O (stereo not given) | 120% (inactive)
C/C(=C\c1ccc(OCC(=O)O)c(Cl)c1Cl)[N+](=O)[O-] | 118% (inactive)
CCOC(=O)C1=C(C)NC(C)=C(C(=O)OCC)C1(C)C | 102% (inactive)
CCC(C)/C(=C\C#N)NCCCN/C(=C/C#N)C(C)CC (stereo not given) | 111% (inactive)
Cn1ncc2c(Sc3ccc(Cl)cc3)ncnc21 | 102% (inactive)
O=C(CSC1CCc2ccccc21)N/N=C/c1ccccc1O (stereo not given) | 57.2% (inactive)
CC1(c2ccc(Cl)cc2)OC(=O)CC(=O)O1 | 112% (inactive)
CCCCCCCCCCCCCCCCNC(=O)OC(C)C | 95.9% (inactive)
CC1CCC(C)N(C)C1 (stereo not given) | 107% (inactive)
CCc1cnc(=S)n(-c2ccccc2)c1 | 114% (inactive)
CC(=O)Nc1nc(N)nc(NC(C)=O)c1N=O | 115% (inactive)
O=C(c1ccccc1)C1OC1c1ccc([N+](=O)[O-])cc1 (stereo not given) | 97.4% (inactive)
COc1ccc2c(c1)C(c1cc(OC)c3c(c1)OCO3)C1=C(COC1=O)N2 (stereo not given) | 60% (inactive)
CC(=O)Nc1scc[n+]1Cc1ccccc1 | 109% (inactive)
O=C(Oc1ccccc1[N+](=O)[O-])C1CCCN1C(=O)OCc1ccccc1 (stereo not given) | 102% (inactive)
CC(=O)Nc1ccc(S(=O)(=O)n2ccc(-c3ccc4c(c3)CCC(C)(C)O4)n2)cc1 | 93.1% (inactive)
COc1cc(C2CC(c3ccc4c(c3)OCO4)=NN2C=O)cc(OC)c1OC (stereo not given) | 50.6% (inactive)
O=C1CCCCC1(c1ccccc1)c1ccccc1 | 95.6% (inactive)
Nc1nc(=O)c2ccccc2s1 | 121% (inactive)
CN1C=CN(Cc2ccc(-c3ccccn3)nc2)[CH-]1.CN1C=CN(Cc2ccc(-c3ccccn3)nc2)[CH-]1.[Au+3] | 50.7% (inactive)
COC(OC)c1ccccc1 | 104% (inactive)
CN(C)c1ncnc2c1ccn2C1OC(CO)C(O)C1O (stereo not given) | 82.5% (inactive)
NC1=NN(O)C2=CC([N+](=O)[O-])C=CC2=N1 (stereo not given) | 117% (inactive)
O=C([O][Sn]([O]C(=O)c1ccccn1)([c]1ccccc1)[c]1ccccc1)c1ccccn1 | 98.1% (inactive)
C=C(C)[C@@H]1C[C@H](O)Cc2cc(F)ccc2N1 | 103% (inactive)
CNC(=S)NNC(=O)C1CC1 | 113% (inactive)
CCOC(=O)C1CCNC(=O)C1=O (stereo not given) | 112% (inactive)
COc1ccc(CNCCCN2C(=O)c3ccc4c5c(ccc(c35)C2=O)C(=O)N(CCCNCCCCNCCCN)C4=O)c(OC)c1OC | 29% (inactive)
Cc1ccc(S(=O)(=O)C2=C3C(=C(c4ccccc4)c4ccccc43)CN(S(=O)(=O)c3ccc(C)cc3)C2)cc1 | 88% (inactive)
COc1cc2c(c(OC)c1OC)-c1ccc(N)c(=O)cc1[C@@H](NC(C)=O)CC2 | 61.8% (inactive)

Reference: PubChem BioAssay (NCI)
